# Assay results published in PMC7862700, “An all-to-all approach to the identification of sequence-specific readers for epigenetic DNA modifications on cytosine”.
# Columns and labels:
# Test in all cases: DAPPL (digital affinity profiling via proximity ligation, sequencing); 10 mM Tris-HCl pH 7.5, 50 mM NaCl, 1 mM DTT, 4% glycerol, room temperature, 30 min; GST-TFs on glutathione beads, 16-mer random dsDNA library, 0.1% formaldehyde crosslink after washing; high values mean tight binding
# Details in all cases: protein: recombinant; tags: N-terminal GST; dsDNA, one strand shown
# ELK1 = target: T1, ELK1 (Homo sapiens, UniProt P19419 1-428)
# T1 sequence: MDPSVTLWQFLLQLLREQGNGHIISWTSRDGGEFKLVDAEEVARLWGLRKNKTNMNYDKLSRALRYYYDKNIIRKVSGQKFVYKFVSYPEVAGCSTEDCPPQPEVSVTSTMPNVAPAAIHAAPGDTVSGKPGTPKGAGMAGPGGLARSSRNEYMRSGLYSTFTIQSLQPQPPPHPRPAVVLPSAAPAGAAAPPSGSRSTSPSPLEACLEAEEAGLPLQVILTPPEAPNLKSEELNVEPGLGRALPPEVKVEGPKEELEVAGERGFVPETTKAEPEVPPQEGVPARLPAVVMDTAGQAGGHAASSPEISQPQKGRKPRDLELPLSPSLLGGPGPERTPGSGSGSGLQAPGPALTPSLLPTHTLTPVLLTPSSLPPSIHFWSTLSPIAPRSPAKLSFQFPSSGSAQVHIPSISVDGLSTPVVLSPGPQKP
# Summary of the method: (§1)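 Sequencing on an Illumina NextSeq500 followed washing, crosslinking with 0.1% formaldehyde, proximity ligation (BsaI/T4 ligase, 1 h, 37 °C) and PCR amplification of pools that had been incubated for 30 min at room temperature with 200 nmole of a random double-stranded 16-mer DNA library in Tris/NaCl/DTT/glycerol buffer. Each pool held DNA-barcoded human transcription factors, expressed in yeast as GST fusions and captured on glutathione beads, plus a tag-only sample. Binding signal is a hexamer's read frequency for a factor divided by its frequency in the tag-only sample.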
# GABPA = target: T2, GABPA (Homo sapiens, UniProt Q06546 1-454)
# T2 sequence: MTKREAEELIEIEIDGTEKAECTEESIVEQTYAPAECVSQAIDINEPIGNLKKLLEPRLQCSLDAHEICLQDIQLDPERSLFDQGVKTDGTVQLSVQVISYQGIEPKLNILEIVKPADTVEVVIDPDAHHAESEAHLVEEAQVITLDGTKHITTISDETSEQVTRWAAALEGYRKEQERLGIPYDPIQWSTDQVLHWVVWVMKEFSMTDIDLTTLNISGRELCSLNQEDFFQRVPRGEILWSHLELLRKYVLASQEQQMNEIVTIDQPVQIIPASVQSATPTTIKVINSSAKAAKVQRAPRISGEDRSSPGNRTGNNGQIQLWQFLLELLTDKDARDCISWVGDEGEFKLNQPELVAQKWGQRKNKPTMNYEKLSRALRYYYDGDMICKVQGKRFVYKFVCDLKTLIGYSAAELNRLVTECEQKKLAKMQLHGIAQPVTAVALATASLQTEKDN
# Summary of the method: as §1
# ERG = target: T3, ERG (Homo sapiens, UniProt P11308 1-479)
# T3 sequence: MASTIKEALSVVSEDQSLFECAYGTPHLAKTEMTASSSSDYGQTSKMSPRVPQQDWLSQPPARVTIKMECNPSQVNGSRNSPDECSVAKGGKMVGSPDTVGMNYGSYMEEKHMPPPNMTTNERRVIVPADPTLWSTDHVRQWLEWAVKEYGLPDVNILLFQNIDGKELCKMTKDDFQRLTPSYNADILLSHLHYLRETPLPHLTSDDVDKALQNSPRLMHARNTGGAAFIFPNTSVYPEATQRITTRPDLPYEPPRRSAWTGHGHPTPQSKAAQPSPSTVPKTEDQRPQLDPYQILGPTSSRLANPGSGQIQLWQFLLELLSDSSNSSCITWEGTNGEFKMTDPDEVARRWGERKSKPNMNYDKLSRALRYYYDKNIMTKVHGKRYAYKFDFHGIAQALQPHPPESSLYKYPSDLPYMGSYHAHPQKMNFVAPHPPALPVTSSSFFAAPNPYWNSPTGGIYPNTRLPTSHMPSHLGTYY
# Summary of the method: as §1
# ELF1 = ELF1 (Homo sapiens, UniProt P32519 1-619)
# Chain of ELF1 (P32519 whole entry): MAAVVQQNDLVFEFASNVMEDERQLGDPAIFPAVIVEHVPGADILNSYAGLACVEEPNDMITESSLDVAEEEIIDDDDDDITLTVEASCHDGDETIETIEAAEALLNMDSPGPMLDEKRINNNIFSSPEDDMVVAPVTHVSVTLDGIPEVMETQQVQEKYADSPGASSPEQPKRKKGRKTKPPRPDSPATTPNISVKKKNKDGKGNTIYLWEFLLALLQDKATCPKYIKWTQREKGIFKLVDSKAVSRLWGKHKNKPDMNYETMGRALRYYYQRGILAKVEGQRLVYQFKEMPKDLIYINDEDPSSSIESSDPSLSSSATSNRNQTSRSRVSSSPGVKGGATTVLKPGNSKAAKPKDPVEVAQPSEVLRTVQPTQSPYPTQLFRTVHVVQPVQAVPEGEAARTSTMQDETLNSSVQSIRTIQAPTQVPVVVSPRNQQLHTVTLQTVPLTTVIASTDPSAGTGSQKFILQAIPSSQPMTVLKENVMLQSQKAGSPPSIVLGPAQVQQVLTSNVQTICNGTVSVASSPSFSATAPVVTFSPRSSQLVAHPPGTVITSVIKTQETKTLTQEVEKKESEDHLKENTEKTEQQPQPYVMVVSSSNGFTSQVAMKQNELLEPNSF
# Summary of the method: as §1
# EHF = target: T4, EHF (Homo sapiens, UniProt Q9NZC4 1-300)
# T4 sequence: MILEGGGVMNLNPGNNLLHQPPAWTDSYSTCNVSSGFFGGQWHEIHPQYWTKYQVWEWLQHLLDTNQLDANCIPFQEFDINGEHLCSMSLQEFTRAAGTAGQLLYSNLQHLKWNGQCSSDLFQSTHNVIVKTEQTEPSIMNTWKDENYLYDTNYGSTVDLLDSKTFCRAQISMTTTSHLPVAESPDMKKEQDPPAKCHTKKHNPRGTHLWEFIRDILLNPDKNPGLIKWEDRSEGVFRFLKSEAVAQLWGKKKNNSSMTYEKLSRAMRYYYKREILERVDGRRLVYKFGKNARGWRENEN
# Summary of the method: as §1
# SPIB = SPIB (Homo sapiens, UniProt Q01892 1-262)
# Chain of SPIB (Q01892 whole entry): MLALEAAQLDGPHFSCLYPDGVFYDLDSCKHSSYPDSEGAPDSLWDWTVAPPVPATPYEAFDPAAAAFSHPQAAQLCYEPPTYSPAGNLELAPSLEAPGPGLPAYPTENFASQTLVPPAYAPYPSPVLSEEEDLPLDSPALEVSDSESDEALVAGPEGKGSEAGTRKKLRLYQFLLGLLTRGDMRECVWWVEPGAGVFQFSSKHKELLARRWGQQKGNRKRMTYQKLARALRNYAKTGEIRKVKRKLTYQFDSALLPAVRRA
# Summary of the method: as §1
# FEV = target: T5, FEV (Homo sapiens, UniProt Q99581 1-238)
# T5 sequence: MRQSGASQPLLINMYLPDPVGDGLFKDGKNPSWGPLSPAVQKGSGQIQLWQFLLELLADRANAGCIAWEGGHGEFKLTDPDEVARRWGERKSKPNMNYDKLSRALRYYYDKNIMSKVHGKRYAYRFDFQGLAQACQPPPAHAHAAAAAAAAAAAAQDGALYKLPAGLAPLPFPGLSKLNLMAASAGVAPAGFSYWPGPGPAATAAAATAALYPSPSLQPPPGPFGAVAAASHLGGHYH
# Summary of the method: as §1
# ETV5 = ETV5 (Homo sapiens, UniProt P41161 1-510)
# Chain of ETV5 (P41161 whole entry): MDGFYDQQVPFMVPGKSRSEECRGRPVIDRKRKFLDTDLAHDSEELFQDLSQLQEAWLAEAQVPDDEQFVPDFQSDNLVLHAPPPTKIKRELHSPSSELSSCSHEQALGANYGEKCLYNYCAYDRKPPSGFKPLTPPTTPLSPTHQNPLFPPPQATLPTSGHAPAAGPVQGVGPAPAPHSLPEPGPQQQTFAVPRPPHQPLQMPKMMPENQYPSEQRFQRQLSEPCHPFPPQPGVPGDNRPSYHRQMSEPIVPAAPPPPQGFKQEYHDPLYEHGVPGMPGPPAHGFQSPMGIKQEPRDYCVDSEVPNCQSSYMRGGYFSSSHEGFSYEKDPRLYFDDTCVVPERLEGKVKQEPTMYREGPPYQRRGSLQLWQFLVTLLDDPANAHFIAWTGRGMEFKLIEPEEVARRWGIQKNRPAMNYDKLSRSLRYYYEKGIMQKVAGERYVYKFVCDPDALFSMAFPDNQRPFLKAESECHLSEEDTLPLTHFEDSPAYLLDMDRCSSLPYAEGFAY
# Summary of the method: as §1
# ELF4 = ELF4 (Homo sapiens, UniProt Q99607 1-663)
# Chain of ELF4 (Q99607 whole entry): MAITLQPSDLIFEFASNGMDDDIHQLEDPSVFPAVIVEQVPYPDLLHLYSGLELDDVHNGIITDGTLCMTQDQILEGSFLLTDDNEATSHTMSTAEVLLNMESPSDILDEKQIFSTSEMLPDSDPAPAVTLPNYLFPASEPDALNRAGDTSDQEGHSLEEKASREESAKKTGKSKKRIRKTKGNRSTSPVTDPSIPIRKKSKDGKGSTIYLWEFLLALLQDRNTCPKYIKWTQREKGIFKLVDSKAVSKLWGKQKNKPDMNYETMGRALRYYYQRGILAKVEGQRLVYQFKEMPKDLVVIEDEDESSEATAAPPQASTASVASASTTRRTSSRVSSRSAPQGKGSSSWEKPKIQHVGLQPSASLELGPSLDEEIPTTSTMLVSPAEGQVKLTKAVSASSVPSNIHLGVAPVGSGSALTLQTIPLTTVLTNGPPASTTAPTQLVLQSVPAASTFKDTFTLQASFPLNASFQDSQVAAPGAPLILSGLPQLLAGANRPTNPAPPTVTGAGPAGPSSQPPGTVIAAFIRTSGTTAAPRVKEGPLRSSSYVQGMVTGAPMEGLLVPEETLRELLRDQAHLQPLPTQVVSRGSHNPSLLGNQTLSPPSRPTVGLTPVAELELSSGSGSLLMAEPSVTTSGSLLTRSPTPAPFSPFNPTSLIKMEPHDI
# Summary of the method: as §1
# ELK4 = target: T6, ELK4 (Homo sapiens, UniProt P28324-2 1-405)
# T6 sequence: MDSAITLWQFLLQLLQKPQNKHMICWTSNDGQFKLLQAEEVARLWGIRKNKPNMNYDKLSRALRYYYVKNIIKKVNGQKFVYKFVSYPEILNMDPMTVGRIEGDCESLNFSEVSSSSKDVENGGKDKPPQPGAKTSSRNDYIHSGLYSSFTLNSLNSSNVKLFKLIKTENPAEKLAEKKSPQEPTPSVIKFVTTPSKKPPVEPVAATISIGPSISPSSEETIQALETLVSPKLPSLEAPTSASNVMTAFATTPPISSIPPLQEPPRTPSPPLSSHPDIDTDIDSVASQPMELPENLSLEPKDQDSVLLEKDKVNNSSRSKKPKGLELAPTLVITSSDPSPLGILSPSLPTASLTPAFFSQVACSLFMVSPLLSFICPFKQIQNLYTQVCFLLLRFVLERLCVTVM
# Summary of the method: as §1
sequence,measurement,setting,value
ACCATT,binding signal,ELK1,"1.11 fold enrichment (6-mer frequency, TF over GST control)"
same,binding signal,GABPA,"1.1 fold enrichment (6-mer frequency, TF over GST control)"
same,binding signal,ERG,"1.12 fold enrichment (6-mer frequency, TF over GST control)"
same,binding signal,ELF1,"1.1 fold enrichment (6-mer frequency, TF over GST control)"
same,binding signal,EHF,"1.11 fold enrichment (6-mer frequency, TF over GST control)"
same,binding signal,SPIB,"1.11 fold enrichment (6-mer frequency, TF over GST control)"
same,binding signal,FEV,"1.15 fold enrichment (6-mer frequency, TF over GST control)"
same,binding signal,ETV5,"1.08 fold enrichment (6-mer frequency, TF over GST control)"
same,binding signal,ELF4,"1.19 fold enrichment (6-mer frequency, TF over GST control)"
same,binding signal,ELK4,"1.15 fold enrichment (6-mer frequency, TF over GST control)"
